Data as given in PubChem BioAssay AID624330 (Southern Research Specialized Biocontainment Screening …, 2012).
Several values for one entry are separate records, joined by “and”; a condition that tells them apart may be missing. Equal entries are not always repeated. Screen size: about 340,000 compounds; about 2,100 (0.62%) were called active.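 The calls were made as follows: active = first-screen hits whose inhibition reached a set limit at any dose in the follow-up dose series; inconclusive = inhibition above the set first-screen limit but never retested; inactive = the rest.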 A selection follows. Measured potencies and affinities stand elsewhere.

biological target: Rac GTPase-activating protein 1 (Homo sapiens) (UniProt Q9H0H5); assay: MgcRacGAP GTPase-activating activity inhibitors, confirmation, biochemical, ADP Hunter fluorescence, primary and confirmatory (AID 624330); settings: MgcRacGAP-stimulated Rac1 GTP hydrolysis, at 30 µM, hits give high values, GST-tagged Rac1 F28L mutant substrate;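 also: fluorescence reports GDP produced by GAP-driven GTP hydrolysis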
Sequence (Q9H0H5 whole entry, looked up): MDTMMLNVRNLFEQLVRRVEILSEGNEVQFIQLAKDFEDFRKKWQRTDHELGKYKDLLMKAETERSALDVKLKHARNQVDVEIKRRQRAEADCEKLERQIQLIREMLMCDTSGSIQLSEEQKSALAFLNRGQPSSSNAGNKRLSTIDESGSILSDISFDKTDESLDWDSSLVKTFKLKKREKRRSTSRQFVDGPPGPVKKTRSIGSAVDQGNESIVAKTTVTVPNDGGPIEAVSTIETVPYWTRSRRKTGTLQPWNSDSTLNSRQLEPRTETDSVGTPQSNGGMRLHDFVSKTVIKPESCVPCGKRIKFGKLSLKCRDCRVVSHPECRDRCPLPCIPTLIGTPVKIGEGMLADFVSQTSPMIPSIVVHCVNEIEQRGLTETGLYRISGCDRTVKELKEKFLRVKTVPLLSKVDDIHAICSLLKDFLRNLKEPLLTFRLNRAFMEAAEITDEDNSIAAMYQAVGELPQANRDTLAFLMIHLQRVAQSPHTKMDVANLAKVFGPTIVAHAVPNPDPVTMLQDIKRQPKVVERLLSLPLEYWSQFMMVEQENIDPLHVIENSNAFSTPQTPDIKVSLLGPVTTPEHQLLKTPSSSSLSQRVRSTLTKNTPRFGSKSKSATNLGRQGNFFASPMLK

inhibition, inactive:
CCOC(=O)CC1CCCCN1C(=O)CCCn1nnnc1CN1CCOCC1 (stereo unspecified) 7.71%
O=C(COc1ccc2ccccc2c1)N1CCCC1 7.41%
Cc1cccc(OCC(=O)N2CCN(C(=O)COc3ccc(Cl)cc3)CC2)c1 9.73%
CCOC(=O)N1CCN(C(=O)COc2ccc([N+](=O)[O-])cc2)CC1 -2.93%
Cc1ccc(OCC(=O)N2CCN(C(=O)c3ccc([N+](=O)[O-])cc3)CC2)cc1 4.34%
Cc1cccc(OCC(=O)N2CCN(C(=O)Cc3ccccc3)CC2)c1 8.65%
O=C(COc1ccc2ccccc2c1)N1CCN(C(=O)c2cccnc2)CC1 8.31%
CCn1ccnc1CN(C)C(=O)C1CCC(=O)N(Cc2cccc(C(F)(F)F)c2)C1 (stereo unspecified) 4.11%
COc1cc(NC(=O)COC(=O)CNS(=O)(=O)c2ccc(F)c(F)c2F)cc(OC)c1 9.27%
COc1ccc(-n2nc(C(=O)NCC(=O)NCCN(C)C)c3ccccc3c2=O)c(OC)c1 8.96%
Cc1nn(C)cc1CNC(=O)/C=C/c1cnn(C)c1 -2.3%
O=[N+]([O-])c1ccc(N2CCCCC2)nc1N1CCCCC1 2.43%
O=C(COC(=O)C1CCN(c2ccc(C(F)(F)F)cn2)CC1)NCc1ccccc1 2.35%
CC12CCC(=O)N1C(C(=O)OCC(=O)Nc1ccc(S(N)(=O)=O)cc1)CS2 (stereo unspecified) 0.82%
N#Cc1ccc(-c2csc(NC(=O)c3ccc(N4C(=O)CCC4=O)cc3)n2)cc1 6.12%
O=c1/c(=C/c2cccc3ccccc23)sc2ncnn12 17.9%
CCCCOc1ccc(/C=c2\sc3ncnn3c2=O)cc1 8.68%
CN1CCN(C(=O)CN(C)S(=O)(=O)c2cc(Cl)ccc2Cl)CC1 1.86%
COc1ccccc1CNCC(=O)Nc1ccc(C(F)(F)F)cc1 25%
COc1ccc(CNCC(=O)Nc2ccccc2-n2cccc2)cc1 36.5%
COc1ccccc1CNCc1ccc(C)cc1 7.48%
O=C1CN(C(=O)CNCc2ccccc2)c2ccccc2N1 23.4%
COc1ccccc1CNCC(=O)Nc1ccc(C#N)cc1 31.8%
COc1ccccc1CNC(=O)CNC(=O)N1CC(=O)Nc2ccccc21 10.5%
O=C(CNCc1ccco1)Nc1ccccc1-n1cccc1 12.8%
COc1ccccc1CNC(=O)Cc1ccc(C)cc1 4.63%
O=CNc1ccccc1Oc1ccccc1 8.55%
Cc1ccc(N(C(=O)c2snc(C(N)=O)c2N)C(C(=O)NC2CCCC2)c2ccc(C)o2)cc1 (stereo unspecified) 2.21%
CC(=O)c1ccc(NC(=O)CSc2nnc(C3CC3)n2C)cc1 -6.69%
O=C(CSc1cn(CCNC(=O)c2ccc3ccccc3c2)c2ccccc12)NCc1ccco1 11.1%
CC(C)C(=O)Nc1ccc2c(c1)nc1n2CCSC1 5.79%
Cc1ccccc1OCC(O)CN1CCC(C)CC1 (stereo unspecified) 8.53%
CC1CCN(CC(O)COc2ccc(OCC(O)CN3CCC(C)CC3)cc2)CC1 (stereo unspecified) 15.7%
Cn1ccnc1C(=O)c1cc(SCC(=O)N2CCOCC2)nc2ccccc12 -0.39%
S=C1SC2(CCCCCC2)NC2=C1CCCCC2 8.68%
CCOC(=O)CCSc1nc(C)c2cc(C)ccc2n1 5.59%
Cc1c(O)ccc2c(=O)c(Oc3ccccc3)coc12 9.78%
Cc1ccc(Oc2coc3cc(OC(=O)c4cccs4)ccc3c2=O)cc1 1.09%
CC1NC(=O)c2cc3ccccc3cc2-n2c1nc1cc(Cl)ccc1c2=O (stereo unspecified) 9.82%
CC(Oc1ccc(Cl)cc1)C(=O)Nc1ccccc1N1CCOCC1 (stereo unspecified) 2.3%
NN1C(=O)/C(=C2/Sc3ccccc3N2CCCS(=O)(=O)O)SC1=S 12.5%
CCN1/C(=C2/SC(=S)NC2=O)Sc2ccccc21 1.71%
CCOC(=O)N1CCN(S(=O)(=O)c2c(C)nc3sccn3c2=O)CC1 8.06%
O=C1/C(=C\c2ccc([N+](=O)[O-])cc2)CCc2ccccc21 2.14%
COc1ccc(C=C2CS(=O)(=O)CC(=Cc3ccc(OC)cc3)C2=O)cc1 8.37%
O=[N+]([O-])c1ccc(N2CCN(S(=O)(=O)c3ccc(Cl)c(Cl)c3)CC2)cc1NCCN1CCOCC1 -6.11%
COc1ccc2o/c(=N\O)c(C(=O)Nc3ccc(C)cc3)cc2c1 6.76%
COc1ccccc1NC(=O)c1cc2ccc(O)cc2o/c1=N\O 16.6%
CCOC(=O)C1=CN(Cc2cccc(-c3ccc(F)cc3)c2)S(=O)(=O)N(C)C1C (stereo unspecified) 8.9%
Cc1cc(C)nc(Nc2ccc(Cl)cc2C)n1 4.71%
Cc1nc2sc(C(c3cccs3)N3CCC4(CC3)OCCO4)c(O)n2n1 (stereo unspecified) 1.65%
Cc1cc(C)c2ccc(=O)n(CC(=O)N/N=C/c3ccccc3Cl)c2n1 5.91%
COc1cc2[nH]c3ccccc3c2cc1C -5.8%
Cc1ccc(C)c2c1[nH]c1ccccc12 10.6%
Cc1ccc(C(C)C)c(OC/C(O)=C(\C#N)c2nc3ccccc3[nH]2)c1 6.88%
CC1(C)C(c2ccccc2)=[N+]([O-])C2(CCCCC2=O)N1O (stereo unspecified) 1.13%
CCOC(=O)C1CCN(S(=O)(=O)CCNC(=O)c2ccc(F)cc2)CC1 6.46%
Oc1ccc(N=Nc2ccc(Br)cc2)c(O)c1 12.2%
O=S(=O)(O)c1cccc2c(N=Nc3ccc(O)c4ncccc34)cccc12 18.4%
O=[N+]([O-])c1ccc(N=Nc2ccc(O)cc2O)cc1 7.64%
O=S(=O)(O)c1cc(O)ccc1O 4.04%
O=C(Cc1ccc(F)cc1)NC(Cc1c[nH]c2ccccc12)C(=O)O (stereo unspecified) -3.39%
Cc1c(Cl)cnc(NC(=O)CSc2nnnn2C)c1Cl 3.41%
CN1CCN(CCCN2c3ccccc3Sc3ccc(C(F)(F)F)cc32)CC1 7.89% and 12.7% and 6.18%
CN(C)CCCN1c2ccccc2Sc2ccc(Cl)cc21 22% and 17.9%
OCCN1CCN(CCCN2c3ccccc3Sc3ccc(Cl)cc32)CC1 31.9%
CC(=O)c1ccc2c(c1)N(CCCN(C)C)c1ccccc1S2 12.4%
CNc1ccc(/C=C/C(=O)c2cccc3ccccc23)cc1[N+](=O)[O-] 1.28%
CCN(C(=O)COC(=O)/C=C/c1c(C)nn(-c2ccccc2)c1C)C1CCS(=O)(=O)C1 (stereo unspecified) 5.67%
CC(=O)c1ccc(NC(=O)CN2CCN(c3ccccc3)CC2)cc1 5.48%
CC[C@H](C)NC(=O)CCCCCn1c(=S)[nH]c2c([nH]c3ccc(OC)cc32)c1=O 3.32%
COc1ccc2[nH]c3c(=O)n(CCCCC(=O)N4CCCC4)c(=S)[nH]c3c2c1 23.1%
COc1ccc2[nH]c3c(=O)n(Cc4ccc(C(=O)N5CCCCCC5)cc4)c(=S)[nH]c3c2c1 6.08%
COc1ccc2[nH]c3c(=O)n(Cc4ccc(C(=O)N5CCCC5)cc4)c(=S)[nH]c3c2c1 4.08%
CC(C)(CO)CNC(=O)CCc1nnc(-c2ccc(-c3ccccc3)cc2)o1 9.2%
CC(OC(=O)c1ccc(-c2ccc(O)cc2)cc1)C(=O)NC1CCCCC1C (stereo unspecified) 8.27%
CC(C)CN1CCC(Oc2cccc(C(=O)NCCc3ccccc3)c2)CC1 11.2%
CC(=O)c1sc(NC(=O)c2cccc(N3C(=O)CCC3=O)c2)nc1-c1ccccc1 2.55%
C[C@@H]1CN([C@@H](C)CO)C(=O)CCCn2nncc2CO[C@H]1CN(C)S(=O)(=O)c1ccc2c(c1)OCCCO2 7.05%
Cc1ccc([C@@H]2C[C@H]3[C@@H](CN2S(=O)(=O)c2ccc(Cl)cc2)C(=O)C[C@@H](c2ccccc2)N3S(=O)(=O)c2ccc(C)cc2)cc1 17.6%
Cc1ccc(C2/C=C\CC(NC(=O)OCC3c4ccccc4-c4ccccc43)CC(=O)N2Cc2ccccc2)cc1 (stereo unspecified) 7.21%
Cc1c(-c2ccccc2)cn2c1-c1ccc(C)n1CC2 5.62%
CCCC1=[N+](CC(C)=O)CCn2c(C)ccc21 -4.62%
COc1cc2c(cc1NC(=O)CSc1nc3cc(Cl)ccc3s1)oc1ccccc12 5.98%
CCc1ccc(-c2nn(Cc3ccccc3)cc2C(=O)NCC2CCCO2)cc1 (stereo unspecified) 0.77%
O=C(N/N=C/c1cccc(F)c1)c1cc(-c2ccco2)nc2ccccc12 7.31%
CC(=O)Nc1ccc(/C=N/NC(=O)c2cc(-c3ccco3)nc3ccccc23)cc1 6.26%
CSc1nc(C)c(C(=O)C[n+]2ccccc2)cc1C#N 5.97%
FC(F)(F)c1cccc(N2CCN(Cc3ccoc3)CC2)c1 9.97%
COc1ccc(-n2c(=S)[nH]c3cc(C(=O)O)ccc3c2=O)cc1 1.88%
COc1cc(S(N)(=O)=O)c(OC)cc1N 7.46%
COc1ccc(N=Nc2ccc(N)nc2N)cc1 18.6%
COc1ccc(C(=O)c2ccc(OC)c(N)c2)cc1N 4.59%
Cc1cc(N=Nc2c(O)c3ccccc3[nH]c2=O)ccc1N=Nc1ccc(C(=O)N(C)C)cc1 6.51%
COc1ccc(OC)c(N)c1 18.5%
Cc1ccc(N=Nc2ccc(N)cc2C)c(S(N)(=O)=O)c1 13.8%
